This note sets out measurements from PubChem BioAssay.

Assay [1] deals with Human papillomavirus type 1a protein E7 (residues 44-93). The experiment in a line: HPV1a E7 fragment binders on microarrays, primary screen, biochemical, small-molecule microarray, residues 44-93, 635 nm fluorescence (AID 1108).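 Further: E7 fragment applied at 1 µg/mL in TBST for 1 h at 4 C; score combines spot fluorescence with its signal to noise ratio.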 The note with it: small-molecule microarray binding, fluorescence 635 nm; higher = more signal.
Assay [2] can be described thus: modulators of HCV replicon luciferase signal, primary screen, HCV replication inhibitor project, Huh7 cells, luciferase reporter (AID 1109).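 Further: huh7 hepatoma cells harbouring a luciferase neomycin HCV replicon reporter; luciferase luminescence as measure of HCV replicon replication; test concentration not given here.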 The note with it: 48 h, higher = more signal. For orientation: Replicon systems follow genome replication, usually without infectious particles.
For assay [3], the target named is Left-right determination factor 2 (Homo sapiens) (UniProt O00292). The experiment in a line: LEFTY2 binders on small-molecule microarrays, primary screen, biochemical, small-molecule microarray, 635 nm fluorescence scan (AID 1110). The settings on record: LEFTY2 binding, higher = more signal.
Assay [4] has as its target Calmodulin-1 (Homo sapiens) (UniProt P0DP23). The experiment in a line: CALM1 binders on microarrays, EGTA buffer, profiling panel, biochemical, small-molecule microarray, Cy5-labelled CALM1 (AID 1111).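 Further: labelled calmodulin applied in Tris saline Tween buffer holding calcium plus EGTA and DTT.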 The note with it: Cy5-CALM1 binding fluorescence, higher = more signal.
Assay [5] shares this target. The experiment in a line: calcium-bound CALM1 binders on microarrays, profiling panel, artefact control for SMM control-protein annotation, biochemical, small-molecule microarray, Cy5-labelled CALM1, plus calcium (AID 1112).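 Further: score merges spot fluorescence with signal to noise from triplicate slides.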 The settings on record: Cy5-CALM1 binding fluorescence, higher = more signal.
Assay [6] is described as follows: small-molecule microarray binders of probe aWnt5a, primary screen, biochemical, biotinylated probe, 635/667 nm fluorescence (AID 1113).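 Further: score merges 667 nm fluorescence intensity with signal-to-noise per printed feature.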 The settings on record: higher = more signal.
Assay [7] in a line: small-molecule microarray binders of probe aShh, primary screen, biochemical, biotinylated probe, 635/667 nm fluorescence (AID 1114).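 Further: probe is biotin-labelled aShh protein from a stem cell growth factor screen; measures binding of labelled protein to compounds printed on the slide; score merges feature fluorescence at 667 nm with signal-to-noise.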 The note with it: higher = more signal.
Assay [8] is described as follows: small-molecule microarray binders of probe aNog, primary screen, biochemical, biotinylated probe, 635/667 nm fluorescence (AID 1115).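 Further: probe is biotinylated aNog protein used at 0.15 µg/mL for 1 h at 4 C; z-score combines 667 nm fluorescence of each spot with its signal to noise.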 The settings on record: higher = more signal.
Assay [9] deals with Torsin-1A-interacting protein 1 (Homo sapiens) (UniProt Q5JTV8). The assay can be described thus: LAP1 binders from COS7 cell lysate, primary screen, small-molecule microarray, 635/667 nm fluorescence (AID 1116). The settings on record: COS7-hLAP1 lysate binding, 635 nm fluorescence, higher = more signal.
Assay [10] addresses Alpha-bungarotoxin (Bungarus multicinctus) (UniProt P60615). The assay can be described thus: alpha-bungarotoxin binders on microarray, profiling panel, artefact control for SMM control protein annotation, biochemical, small-molecule microarray, Alexa647 label, 635/667 nm fluorescence (AID 1117). The note with it: alpha-BTX-A647 binding fluorescence, higher = more signal.

Chain of Alpha-bungarotoxin (Bungarus multicinctus) (P60615 whole entry, looked up): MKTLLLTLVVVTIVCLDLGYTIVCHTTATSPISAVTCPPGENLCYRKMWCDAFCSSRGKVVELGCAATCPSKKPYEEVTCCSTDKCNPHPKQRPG
Chain of Left-right determination factor 2 (Homo sapiens) (O00292 whole entry, looked up): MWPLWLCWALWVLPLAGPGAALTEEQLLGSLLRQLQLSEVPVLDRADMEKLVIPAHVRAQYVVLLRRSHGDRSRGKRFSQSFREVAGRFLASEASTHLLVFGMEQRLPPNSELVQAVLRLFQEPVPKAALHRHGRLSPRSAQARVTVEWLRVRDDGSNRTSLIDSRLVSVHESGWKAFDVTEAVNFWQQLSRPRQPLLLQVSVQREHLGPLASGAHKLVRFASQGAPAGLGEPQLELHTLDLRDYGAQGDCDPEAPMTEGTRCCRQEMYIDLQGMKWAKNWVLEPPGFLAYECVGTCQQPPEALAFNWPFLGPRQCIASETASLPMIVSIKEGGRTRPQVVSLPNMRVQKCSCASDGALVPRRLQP
Chain of Torsin-1A-interacting protein 1 (Homo sapiens) (Q5JTV8 whole entry, looked up): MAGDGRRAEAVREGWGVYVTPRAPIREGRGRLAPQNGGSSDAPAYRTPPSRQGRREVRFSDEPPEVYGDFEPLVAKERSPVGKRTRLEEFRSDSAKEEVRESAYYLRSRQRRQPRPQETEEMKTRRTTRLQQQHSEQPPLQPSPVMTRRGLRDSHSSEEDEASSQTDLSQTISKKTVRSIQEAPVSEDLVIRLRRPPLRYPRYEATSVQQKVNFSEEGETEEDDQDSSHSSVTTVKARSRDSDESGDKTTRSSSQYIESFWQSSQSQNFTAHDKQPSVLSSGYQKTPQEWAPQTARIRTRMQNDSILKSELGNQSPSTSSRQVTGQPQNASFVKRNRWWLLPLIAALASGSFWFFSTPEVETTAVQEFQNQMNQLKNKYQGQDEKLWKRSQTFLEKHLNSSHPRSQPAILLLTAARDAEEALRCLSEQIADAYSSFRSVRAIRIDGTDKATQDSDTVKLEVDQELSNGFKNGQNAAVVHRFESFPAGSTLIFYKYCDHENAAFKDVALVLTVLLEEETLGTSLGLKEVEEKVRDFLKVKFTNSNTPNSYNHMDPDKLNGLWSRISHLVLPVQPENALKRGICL

As for `CC(C)N1CC=CC23O[C@@H]4C=CCCOC(=O)C4[C@H]2C(=O)N(CCO)[C@@H]3C1=O` (stereo not given in full), the composite z-score in [1] was -0.478; in [3], -0.289; in assay [4], -0.343; in [5], -0.348; in [6] it was -0.224; in assay [7], -0.282. The composite z-score in [8] is -0.0852; in assay [9] it was -0.494; in [10], -0.048. The z-score in assay [2] was 0.516.

As for `C=CC[C@H](OC(=O)Nc1ccc(OC)cc1)c1ccc(O)c2ccccc12`, the composite z-score in [1] is 1.07; in assay [3] it was 0.848; in assay [4], 0.107; in [5], -0.636; in assay [6], 0.0511; in [7] it was 0.0469. Also, the values for the composite z-score in [8], in [9] and in [10] were 0.241, 0.505 and 1.78, respectively. In assay [2], this molecule displayed a z-score of -3.63.

For `O=C1O[C@@H](c2ccccc2)[C@@H](c2ccccc2)N2[C@@H](c3ccccc3OCCO)[C@]3(C(=O)Nc4ccccc43)[C@@H](C(=O)NC[C@H](O)c3ccccc3)[C@H]12`, the composite z-score in [1] is 0.705; in assay [3], -0.555; in [4] it was 1.08; in assay [5] it was 0.845; in [6] it was -0.152; in assay [7], 0.0557. For the same molecule, the composite z-score in assay [8] was -0.0161; in [9], 1.35; in assay [10], -0.327. Moreover, in assay [2], the z-score is -3.3.

Turning to `Cc1ccc(S[C@]2(C(=O)O)CC(=O)N(Cc3ccccc3Cl)[C@@H]2c2ccc(CO)cc2)cc1`, the composite z-score in assay [1] is 0.459; in assay [3] it was -1.54; in [4] it was 0.459; in assay [5] it was 0.644; in [6] it was -0.192; in assay [7], 0.131. The figures for the composite z-score in assay [8], in [9] and in assay [10] were 0.549, 0.0695 and 1.57, respectively. In [2], this molecule displayed a z-score of -0.828.

With `CCN(CC)c1ccc(N2CC=CC34O[C@@H]5/C=C\CCC(C)OC(=O)C5[C@H]3C(=O)N(CCO)[C@@H]4C2=O)cc1` (stereo not given in full), the composite z-score is 1.14 in assay [1]; -1.05 in assay [3]; -0.653 in [4]; -0.897 in assay [5]; -0.148 in assay [6]; 0.147 in assay [7]. Further, the composite z-score is -0.0503 in [8], 2.67 in assay [9] and -0.699 in assay [10]. Further, in assay [2], the z-score is -1.35.

With `CCCN1C(=O)[C@]2(Cc3ccccc3)N=C(c3ccc(OCCCO)cc3)O[C@@H]2c2ccccc21`, the composite z-score in [1] was 1.06; in [3], 0.118; in [4] it was 1.14; in [5], -0.422; in assay [6] it was 0.027; in assay [7], -0.231. Besides, the composite z-score was -0.646 in [8], 0.42 in [9] and 1.33 in [10]. For the same molecule, in assay [2], the z-score is -2.7.

As for `CC(C)C(O)C1C=CC2C(=O)N(C)C(=O)C2N1N(c1ccccc1)c1ccccc1` (stereo not given), the composite z-score in assay [1] is -0.192; in assay [3] it was 0.0172; in assay [4] it was 0.107; in [5] it was 0.368; in assay [6], -0.0165; in assay [7], 0.14. The composite z-score in [8] was determined as 0.603; in [9], 0.251; in assay [10] it was 0.218. The same molecule gave a z-score in assay [2] of 0.865.

Take `CCCc1cccc(=O)o1`: the composite z-score was 0.364 in assay [1]; 0.427 in [3]; 0.0369 in assay [4]; -0.116 in assay [5]; 0.0037 in [6]; 0.0723 in assay [7]. Moreover, the results for the composite z-score in [8], in assay [9] and in assay [10] were 0.0638, 0.898 and 0.696, respectively. In addition, in assay [2], the z-score is -0.672.

For the molecule `C=CCN1C(=O)[C@]2(CC=C)N=C(c3ccc(OCCCO)cc3)O[C@@H]2c2ccccc21`, the composite z-score in [1] turned out to be 1.37; in assay [3], 0.503; in [4], 1.94; in assay [5], 0.541; in [6], 0.123; in [7], 0.0253. Besides, the composite z-score in [8] worked out at 0.0962; in [9] it was 1.14; in assay [10], 1.08. This molecule also had a z-score in assay [2] of -2.63.

As for `C=C(COC)/C(=C/C[C@@H](OC(=O)c1ccncc1)c1ccc(CO)o1)c1cnc2ccccc2c1`, the composite z-score in [1] was 1.42; in assay [3], 1.03; in [4], 0.274; in assay [5], -0.851; in assay [6], 0.0037; in assay [7], 0.365. The composite z-score is 0.557 in [8], 1.83 in [9] and 2.65 in assay [10]. Besides, the z-score in assay [2] is -0.632.

As for `NC(=O)N1C(=O)C2C(C1=O)C1C=C(CCCO)C2C(c2cccs2)N1Cc1cc2c(cc1Br)OCO2` (stereo not given), the composite z-score in assay [1] is 0.183; in assay [3] it was -0.451; in assay [4], 1.03; in [5], 0.25; in assay [6], -0.0685; in [7], 0.147. Also, the composite z-score in assay [8] worked out at 0.244; in [9] it was 0.333; in [10], 1.23. This molecule displayed a z-score in assay [2] of 0.199.

As for `CC(C)CCC[C@@H](C)[C@H]1CC[C@@]2(C)C3=C(CC[C@]12C)[C@@]1(C)CC[C@H](OC(=O)c2ccc(Br)cc2)C(C)(C)C1CC3` (stereo not given in full), the composite z-score was -0.298 in assay [1]; 0.711 in assay [3]; 0.132 in assay [4]; -0.442 in assay [5]; -0.157 in assay [6]; -0.0977 in [7]. Further, the composite z-score in assay [8] is -0.18; in assay [9], 0.162; in assay [10] it was 0.204. The z-score in assay [2] is 0.132.

For `Cc1c(NC(=O)/C(C#N)=C/C=C/c2ccc(N(C)C)cc2)c(=O)n(-c2ccccc2)n1C`, the composite z-score in assay [1] is 0.55; in assay [3], 0.431; in [4] it was 0.824; in assay [5], -0.224; in assay [6], 0.19; in assay [7], 0.173. The composite z-score in assay [8] is 0.432; in [9] it was 1.69; in assay [10] it was 1.04. The z-score in assay [2] is -0.754.
